Assay outcomes from PubChem BioAssay.
In the library only some 2.2% were active in any assay of this set; here they are far more common.
m5-HT2A agonist: mouse Htr2a agonists via beta-arrestin recruitment, primary screen, cell-based, luminescence. CHO-K1 mHTR2A beta-arrestin complementation; percent of 30 µM serotonin response. 360,000 tested, 0.66% active. activation, % at 7.6 µM. AID 624169, 2012;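 active = activation above a run cutoff, the mean activation of all tested compounds plus 3 SD, cut at about 14% in these data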;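 note: 0% = plate median of compound wells and 100% = 30 µM serotonin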
Target sequence (P35363 whole entry, looked up): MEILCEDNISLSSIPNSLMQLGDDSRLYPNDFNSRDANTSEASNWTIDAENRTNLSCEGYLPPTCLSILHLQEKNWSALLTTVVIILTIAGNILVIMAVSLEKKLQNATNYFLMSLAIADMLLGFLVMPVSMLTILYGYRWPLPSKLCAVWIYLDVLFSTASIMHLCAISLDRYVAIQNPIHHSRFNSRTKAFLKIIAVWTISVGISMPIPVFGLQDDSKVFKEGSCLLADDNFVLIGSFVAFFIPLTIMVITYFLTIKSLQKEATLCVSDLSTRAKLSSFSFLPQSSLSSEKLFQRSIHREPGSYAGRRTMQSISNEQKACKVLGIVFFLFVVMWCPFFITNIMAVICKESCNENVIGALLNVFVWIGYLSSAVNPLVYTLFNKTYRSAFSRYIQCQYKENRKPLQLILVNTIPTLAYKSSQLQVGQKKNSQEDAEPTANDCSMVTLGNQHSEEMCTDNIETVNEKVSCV
MEX-5 binding: MEX-5 zinc finger RNA-binding disruptors – biochemical, C. elegans, fluorescence polarization, MLPCN library, primary screen. Zinc finger protein mex-5 (Caenorhabditis elegans), Q9XUB2. MEX-5/FITC-TCR2 RNA binding; hits give low values. activity score (negative = inhibition of binding), % at 10 µM. 300,000 tested, 0.38% active;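 active = inhibition past about -25% in most replicates, and total fluorescence under double the plate's negative control median, limit read from the data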;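 note: 0% = DMSO and -100% = 5 µM competing unlabeled TCR2 RNA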
JMJD2C inh: inhibitors of GASC-1 histone demethylase, primary screen, biochemical, fluorescence, DELFIA europium; inhibition, % at 2.35 µM; 330,000 tested, 0.069% active; GST-JMJD2C(1-420) H3K9me3 demethylation; AID 2099, 2009;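 active = more than half of a compound's replicate wells show inhibition beyond 50%, single wells judged on their own value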;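 note: signal counts dimethyl H3K9 product captured on neutravidin plate; 0% = median of DMSO wells and 100% = 0.3 times that DMSO median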
VLA-4 inh: inhibition in human VLA-4 binding assay, primary screen, VLA-4 allosteric modulator project, MLPCN library, flow cytometry, VLA-4 expressing cells; inhibition, % (about 7 µM as worked out from the volumes in the protocol); Integrin alpha-4 (Homo sapiens), P13612; AID 2557, 2010; 330,000 tested, 0.2% active; ligand binding flow cytometry; in the data active = inhibition above about 50%
Granule exo inh: LAMP-1 surface exposure blockers, TALL-104 cells – cell-based, flow cytometry, MLPCN library, primary screen; 360,000 tested, 0.66% active; inhibition, % at 10 µM; TALL-104 LAMP-1 surface exposure; cells stimulated with thapsigargin and PMA; AID 651702, 2012;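 active = inhibition above about 55%, limit read from the data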
V-ATPase pH: regulators of yeast V-ATPase proton pumping, primary screen, pHLuorin cytosolic pH fluorescence; response, % at 10 µM; S. cerevisiae; AID 504577, 2011; 350,000 tested, 0.37% active; in the data active = response mostly above about 7.3%, no sharp cut-off; inactive = mostly below about 5.4%; note: actives read high
* hit, by the source's call; ? = inconclusive; · = no result given.

SMILES | m5-HT2A agonist | MEX-5 binding | JMJD2C inh | VLA-4 inh | Granule exo inh | V-ATPase pH
O=C(Nc1nnc(-c2ccco2)o1)c1ccc([N+](=O)[O-])s1 | -2 | -2 | 16 | -1 | -2 | -2
NC(=S)N/N=C/c1ccc(-c2ccccc2)o1 | -6 | -3 | -13 | -7 | 91* | 3
CCOc1ccc(-c2csc(NNC3=NCCCCC3)n2)cc1 | -4 | 1 | 3 | 20 | 56* | -3
Cc1cccc(NC(=O)c2nc[nH]c2C(=O)Nc2ccccc2F)c1 | -5 | · | · | · | 22 | 0
Cc1cc(C)cc(-n2ncc3c2CCCC3NC(=O)c2ccccc2N2CCOCC2)c1 (centres undefined) | -5 | 3 | -9 | -112 | -1 | 0
COc1ccc(OCc2n(CC(=O)OC3CC(C)CCC3C(C)C)c3ccccc3[n+]2C)cc1 (centres undefined) | -6 | -2 | -6 | 3 | 64* | -4
CCN1C(=O)c2ccc(C(=O)NCc3ccco3)cc2C1=O | 2 | 0 | 13 | 5 | 7 | 1
Cn1ccnc1C(OC(=O)c1ccc(Cl)cc1)C(F)(F)F (centres undefined) | -3 | -3 | -22 | 3 | 0 | -2
Cc1cc(C=C2C(=O)c3ccccc3C2=O)c(C)n1-c1ccc(Cl)cc1 | 1 | ? | -13 | · | -4 | 1
O=C(Nc1ccccc1N1CCCCC1)C1CC(=O)N(c2ccccc2F)C1 (centres undefined) | 2 | · | -1 | -4 | 2 | 0
CCOc1ccc(/C=c2\sc3nc(-c4ccco4)nn3c2=O)cc1OCC | -2 | -31* | -7 | 3 | -1 | -4
O=S(=O)(O)c1cccc2c(N=Nc3ccc(O)c4ncccc34)cccc12 | -2 | -92* | -2 | 3 | 0 | 3
CC(=O)Nc1ccc(/C=C(\C#N)C(=O)NCc2ccccc2)cc1 | 1 | -2 | -20 | 7 | 0 | 1
COc1ccc(/C=C(\C#N)c2nc3ccc(C)cc3[nH]2)cc1Oc1ccc(C(F)(F)F)cc1[N+](=O)[O-] | 7 | -58* | 12 | 1 | 2 | -1
Cc1ccc(-c2nnn(CC(=O)Nc3ccc4nn(-c5ccccc5)nc4c3)n2)o1 | -1 | -2 | -3 | -4 | 0 | 16*
COc1cc(OC)c(C2Nc3cccc4cccc(c34)N2)c(OC)c1 | -7 | -2 | 3 | 7 | 76* | 2
CCOC(=O)C1CCCN(C(=O)Cn2sc3nc(C)cc(C)c3c2=O)C1 (centres undefined) | 6 | -5 | -5 | -16 | 84* | -2
O=C(Nc1ccc(Cl)cc1Cl)c1cccc(N2C(=O)C=CC2=O)c1 | 1 | -4 | 14 | 49 | 49 | 78*
O=C(O)CCNc1ccc(NCCC(=O)O)c2c1C(=O)c1ccccc1C2=O | 2 | -55* | 9 | -17 | 7 | -2
N#CC(C#N)=C1C=CC=CN1/C(=C\c1ccccc1Cl)C(=O)c1ccccc1 | -3 | · | 3 | 11 | 68* | -1
COc1cc(C[C@@H]2C(=O)OC[C@H]2Cc2ccc(OC)c(OC)c2)ccc1O | 16* | · | 7 | 0 | 0 | 2
COC(=O)[C@]12CCCCC=C1N(Cc1ccccc1)C(=O)[C@H](CC(=O)N1CCCC1)C2 | -4 | · | · | · | 6 | ·
OCCNc1c2ccccc2nc2c(F)c(F)c(F)c(F)c12 | 1 | -4 | -1 | -186 | -2 | 0
COC(=O)C1=C(C)N(c2ccccc2)/C(=C/c2ccco2)C1=O | 4 | -28* | 6 | 2 | 22 | 1
COc1ccc2ccccc2c1CNCCN1CCOCC1 | -2 | -7 | 6 | -11 | -12 | -2
CCCCn1c(SCC(=O)NCc2ccc(OC)c(C(=O)O)c2)nc2cc(S(N)(=O)=O)ccc21 | 3 | -1 | -12 | 8 | -16 | -1
COc1ccc(S(=O)(=O)N2CCC(C(=O)Nc3ccccc3N3CCCCC3)CC2)cc1OC | 6 | 1 | ? | 2 | 1 | 0
